# AMA1 RON2 block: qHTS for Inhibitors of AMA1-RON; Towards Development of Antimalarial Drug Lead: Primary Screen | Plasmodium falciparum AMA1 (3D7) - RON2 peptide interaction | AlphaScreen AMA1-biotinylated RON2 peptide binding | Potency, µM (highest dose often 58.2 µM), without a hit: at the top dose activity change, negative = inhibition, actives largely listed as inhibitors | hit rate 0.2% among 360,000;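 also: potency is read from the fitted curve at half-maximal effect; 0% = vehicle wells and -100% = peptide control; nearly all actives have a fitted effect of over 45% in size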
#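 AMA1 (3D7) with his tag at 25 nM final met compounds first, then biotinylated RON2 peptide at 25 nM; detection used donor plus acceptor beads, 10 µg/mL apiece, read by AlphaScreen after 30 min at room temperature.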
# Pf growth 96h: Primary qHTS for delayed death inhibitors of the malarial parasite plastid, 96 hour incubation. hit rate 6.9% among 320,000. AID 504834, 2011. P. falciparum luciferase reporter growth, 96 h. Potency, µM (titrated, usually from 28.7 µM), for the others: at the highest dose activity change, negative = inhibition, hits mostly inhibitors; also: potency is read from the fitted curve at half-maximal effect; % is scaled to controls: 0 for no effect and ±100 for the full control effect
#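 Erythrocytes infected with luciferase-expressing P. falciparum were dispensed at 2% hematocrit and 0.05% parasitemia (final), then incubated with compounds 96 hours at 37 C in 5% CO2. Luminescence after detection reagent addition reported growth.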
# Shiga inhibitor: A qHTS for Small Molecule Inhibitors of Shiga Toxin; Vero cells, Shiga toxin protein synthesis inhibition reporter; inhibition, % at 38.7 µM; hit rate 9.2% among 290,000; AID 2315, 2010; in the data active = inhibition mostly above about 28%, no sharp cut-off; inactive = mostly below about 43%; also: 0% is about no effect
# CHX counter: Cycloheximide Counterscreen for Small Molecule Inhibitors of Shiga Toxin; hit rate 12% among 300,000; max response, %; cell reporter, cycloheximide protein synthesis inhibition counterscreen; in the data active = max response mostly above about 13%, no sharp cut-off; inactive = mostly below about 14%; also: read at 38.3 µM for the half of the compounds with a filed dose; 0% is about no effect
# Pf growth 48h: Primary qHTS for delayed death inhibitors of the malarial parasite plastid, 48 hour incubation; P. falciparum luciferase growth in erythrocytes, 48 h; Potency, µM (titrated, usually from 28.7 µM), for inactives: at the highest dose activity change, negative = inhibition, usual class: inhibitors; hit rate 5.9% among 310,000; also: potency is read from the fitted curve at half-maximal effect; % is scaled to controls: 0 for no effect and ±100 for the full control effect
#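 Firefly luciferase activity from engineered P. falciparum reports growth; inhibitors lower the luminescent signal. Cultures contained 2% hematocrit erythrocytes at 0.1% final parasitemia.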
# SARS PLpro yeast: qHTS of Yeast-based Assay for SARS-CoV PLP | S. cerevisiae expressing SARS-CoV PLpro, growth rescue | Potency, µM (doses to about 32.9 µM), without a hit: at the top dose activity, positive = growth rescue, most hits filed as activators | hit rate 0.19% among 330,000; calls by dose curve; also: potency is read from the fitted curve at half-maximal effect; 0% is about no effect; nearly all actives have a fitted effect of over 55% in size
# An asterisk follows results filed as active; ? = inconclusive; nt = not tested or not shown; [ ] = dose if it differs, or a comment. Shown are actives, neighbours in structure and some others; about 19% of the full set was active somewhere. Unless noted, calls follow the shape of the dose curve; as a rule, active = well fitted curve in the direction sought with a large enough effect; inconclusive = small, poorly fitted or top-dose-only effect, or another doubt; inactive = no such curve, though single readings can be large; an effect the other way counts as inactive or inconclusive.
SMILES,AMA1 RON2 block,Pf growth 96h,Shiga inhibitor,CHX counter,Pf growth 48h,SARS PLpro yeast
Cc1cc(-c2nn(-c3ccccc3F)cc2CN2CCC(C(N)=O)CC2)c(C)s1,-7%,8.3µM*,-11,8,-2%,0%
COc1ccc(CCNC(=O)CC2Nc3ccccc3NC2=O)cc1OC (stereo not drawn),64%,1.5µM*,-16,2,?,5%
COc1cccc(OC)c1C(=O)NC(=S)Nc1ccc2oc(-c3ccncc3)nc2c1,2%,4%,5,6,-7%,-1%
O=C(NC(=S)N1CCCCCC1)c1ccccc1Cl,55%,-12%,21,-3,5.2µM*,7%
COc1ccc(OC(C)C(=O)Nc2cccc(F)c2)cc1 (stereo not drawn),10%,1µM*,11,1,-5%,0%
CCCc1ccc2oc(C(=O)N3CCC(O)CC3)c(C)c2c1,1%,19%,70*,44*,31%,1%
CCC(C)[C@H](N)c1cn([C@@H](Cc2cc3ccccc3[nH]2)C(=O)N2CCNCC2)nn1 (stereo partly drawn),30%,?,-10,0,?,0%
Cc1cc(-c2nn(-c3ccccc3F)cc2CN2CCCC(CO)C2)c(C)s1 (stereo not drawn),-4%,2.3µM*,-6,10,22%,-1%
O=C(NCC(=O)N1CCCCCC1)c1ccc(Br)cc1,-2%,45%,47*,34*,30%,-9%
COC(=O)C1=C(c2ccc(F)cc2OCc2ccccc2)C[C@@H]2CC[C@H]1N2C(=O)NCc1ccc([N+](=O)[O-])cc1,-2%,?,nt,nt,12µM*,-9%
COC(=O)c1ccc(COc2cc(O)c3c(c2)OC(C)(C)CC3=O)cc1,1%,nt,-4,17,?,-1%
CCOC(=O)C1CCN(Cc2cc(C(C)C)c(O)c(C(C)C)c2)CC1,-12%,0.41µM*,14,-5,?,0%
CCC1=C(OC(=O)N(CC)CC)N2C(=O)OC(=NCC(=O)OC)[C@]2(Cc2ccccc2)[C@H]2C1=CC[C@H]1C(=O)N(C)C(=O)[C@H]12,15%,?,-9,1,?,0%
COC(=O)[C@@]12C[C@@H](CC(=O)N3CCCC3)C(=O)N(Cc3ccco3)C1=CCC(C)(C)C2,2%,nt,nt,nt,nt,nt
COc1ccc(C(=O)NCCc2c[nH]c3ccccc23)cc1S(=O)(=O)N1CCCCC1C (stereo not drawn),-12%[11.6 µM],13µM*,nt,nt,8.3µM*,8%
CCOc1ccc(C(=O)NC(=S)Nc2ccccc2N2CCC(C)CC2)cc1[N+](=O)[O-],-1%,nt,-9,-2,?,1%
O=C(NCc1ccc(F)cc1)c1cc(C2CCCCN2S(=O)(=O)c2ccc(F)cc2F)on1 (stereo not drawn),-8%,nt,nt,nt,nt,nt
CNc1cncc(-c2ccc(CN(C)C)cc2)n1,-2%,nt,nt,nt,nt,nt
O=C(Nc1cccc(Cl)c1)Nc1nc(-c2ccccc2)cs1,3%,?,17,-1,0%,-2%
N#Cc1c(-c2ccccc2)nc(SCC(=O)Nc2ccccc2)[nH]c1=O,16%,-14%,-10,9,9%,-32%
COc1ccc(C(=O)NC(=S)NNC(=O)c2ccc(O)cc2)cc1[N+](=O)[O-],80%,-3%,86*,39*,16%,6%
CCc1ccc(N2C(=O)CN(Cc3cccs3)C2=S)cc1,3%,-6%,12,28*,2%,-5%
COC(=O)c1ccc(/C=N/NC(=O)c2ccccc2Cl)cc1,-2%,24%,47*,42*,0%,-18%
O=C(c1cc(COc2cccc3cnccc23)on1)N1CCC(c2ccccc2Cl)C1 (stereo not drawn),-11%,12%,20,-3,?,-10%
O=C(/C=C/c1ccc2c(c1)OCO2)Nc1nc(-c2ccc(F)cc2F)cs1,nt,?,-18,-5,1%,-2%
Cc1ccc(-n2[nH]c(C)c(C=Nc3ccc(S(=O)(=O)Nc4nccs4)cc3)c2=O)c(C)c1,nt,?,-7,-1,13%,0%
CCN(CC)S(=O)(=O)c1cc(NC(=O)c2cc(-c3ccccn3)nc3ccccc23)ccc1C,-4%,?,-3,-2,9.3µM*,-6%
CC1CCc2c(sc(NC(=O)c3ccc(N4C(=O)CCC4=O)cc3)c2C(N)=O)C1 (stereo not drawn),-3%,?,nt,nt,3%,-9%
Cc1noc(C)c1COc1cccc(C(=O)N2CCc3ccccc32)c1,-4%,-18%,-7,5,?,-6%
CC1(c2nnnn2C2CCCCC2)CCC(=O)N1Cc1ccc2c(c1)OCO2 (stereo not drawn),3%,nt,nt,nt,nt,nt

# Compound activity: PubChem, National Center for Advancing Translational Sciences (NCATS)
